Measurements reported in PubChem BioAssay AID2013 (Sanford-Burnham Center for Chemical Genomics, 2009).
About 370 (0.13%) of roughly 290,000 compounds were called active. This is one part of a sample in which actives are shown more often than they occur.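 How the source made its calls: active means spots per cell inhibited over 60%, with over 100 cells counted and total cytoplasm intensity under 500,000; inconclusive means wells with under 100 cells, flagged as likely toxic; inactive means the rest.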 Results with a measured potency or affinity are listed apart.

Target: G-protein coupled receptor 55 (Homo sapiens) (UniProt Q9Y2T6)
Assay: inhibition of LPI-stimulated GPR55 beta-arrestin translocation – imaging, U2OS, beta-arrestin-GFP, LPI agonist, primary screen (AID 2013);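 further: U2OS cells stably carrying GPR55 and arrestin-GFP stimulated by 5 µM LPI near EC80; imaged beta-arrestin-GFP aggregate spots per cell after agonist stimulation; plate controls were LPI-stimulated DMSO wells for no effect and DMSO wells without LPI for full effect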
Conditions: LPI antagonism, at 10 µM, hits give high values

Chain of G-protein coupled receptor 55 (Homo sapiens) (Q9Y2T6 whole entry, looked up): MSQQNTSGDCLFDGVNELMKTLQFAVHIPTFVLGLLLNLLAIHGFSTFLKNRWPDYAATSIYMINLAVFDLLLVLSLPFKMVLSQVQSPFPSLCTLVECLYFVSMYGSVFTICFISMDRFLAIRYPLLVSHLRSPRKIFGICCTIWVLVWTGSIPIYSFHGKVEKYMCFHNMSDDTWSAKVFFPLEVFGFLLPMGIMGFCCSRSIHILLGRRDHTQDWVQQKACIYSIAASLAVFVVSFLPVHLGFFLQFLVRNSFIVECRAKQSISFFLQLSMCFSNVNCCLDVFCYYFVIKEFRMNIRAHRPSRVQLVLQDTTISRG

inhibition, active:
Cc1ccc(N(CC(=O)NCCc2ccc(F)cc2)S(=O)(=O)c2ccc(Cl)c([N+](=O)[O-])c2)c(C)c1 65.4%
O=[N+]([O-])c1c(Nc2ccc(O)cc2)cc(Cl)c2nonc12 90.4%
CCOC(=O)c1c(NC(=O)C2=C(C)NC(=S)NC2c2ccc(F)cc2)sc(C)c1C (stereo not given) 64.1%
COC(CNC(=O)c1ccc2c3c(onc13)-c1ccccc1C2=O)OC 99.4%
CN(CC(=O)Nc1ccccc1Oc1ccccc1)Cc1ccccc1F 80.5%

inhibition, inactive:
Cc1c(N=C2N=C(NC(=O)NC(C)(C)C)c3ccccc32)c(=O)n(-c2ccccc2)n1C 1.4%
CC(C)(C)c1ccc(C(=O)Nc2ccc(C(=O)N3CCOCC3)cc2)cc1 13%
Nn1c(COc2cccc(Cl)c2)nc2ccccc2c1=O -10.2%
COc1ccc(C2(C(=O)N3CCC(n4nc(-c5ccccc5)oc4=O)CC3)CC2)cc1 7.7%
Cc1ccnc2c(N3C(=O)C4C5c6ccccc6C(c6ccccc65)C4C3=O)cccc12 (stereo not given) 13.1%
Cc1onc(-c2ccc(Cl)cc2Cl)c1C(=O)/C=C/N(C)C 3.5%
CC(c1ccccc1C(O)c1ccccc1)N(C)C (stereo not given) 28.9%
CCOC(=O)C1=C(C)NC(C)=C(C(=O)OCC)C1c1ccc(C)o1 10.1%
Cc1ccc(SCC(=O)Nc2cccc(-c3nnc(-c4ccco4)o3)c2)cc1 23.1%
COc1ccc(C)cc1NC(=O)CCNS(=O)(=O)c1cccc2nonc12 6.9%
Fc1ccc(-c2csc(N3CCOCC3)n2)cc1 -10.5%
COc1ccc(N2C(=O)CSC23C(=O)N2c4c(cccc43)C(C)=CC2(C)C)cc1 (stereo not given) -6.8%
NC(=O)c1sc2nnc(-c3ccccc3)c(-c3ccccc3)c2c1N 21.8%
Cc1c(-n2c(SC(C)C(=O)NC(N)=O)nc3ccccc3c2=O)c(=O)n(-c2ccccc2)n1C (stereo not given) -4.9%
C=CCn1c(SCC(=O)Nc2ccc(F)cc2F)nc2c([nH]c3ccccc32)c1=O -3.4%
Cc1ccccc1C(=O)NC(=S)NCc1ccccc1 2.5%
N#CCc1c(C#N)c(N)nc(Nc2ccccc2)c1C#N 1.4%
COc1ccc(S(=O)(=O)n2nc(OC(=O)c3c(-c4ccccc4Cl)noc3C)cc2N)cc1 -4.9%
COc1ccc(N2CCN(C(=O)Cn3ncc4c([nH]c5ccccc54)c3=O)CC2)cc1 -7%
COCCNC(=O)c1cc2c(s1)-c1ccc(Cl)cc1SC2 -8.6%
COc1ccc(N2CCN(CC(=O)NCc3ccc(Cl)cc3)CC2)cc1 -5.1%
COc1ccc(-c2nn(-c3ccccc3)cc2/C=C2/SC(=S)N(CCC(=O)O)C2=O)cc1 2.4%
Cc1ccc(Cc2cnc(N3C(=N)SC(C)C3=O)s2)cc1 (stereo not given) 16.2%
COc1ccc(C2=NN(c3ccccc3)C(=O)/C2=C\c2ccc(O)c(OC)c2)cc1 -6.3%
CCCCNC(=O)C(Sc1ccccc1)c1ccccc1 (stereo not given) -9.3%
COCCN=C1N[C@@H](c2cccc(C(F)(F)F)c2)C(C(=O)OC)=C(C)N1Cc1ccccc1 31.8%
CCCCNC(=S)N(C)/N=C/c1sc(N2CCCCC2)nc1-c1cccs1 11.7%
COc1ccc(Br)cc1S(=O)(=O)n1ccnc1 3.5%
CC(C)(C)c1ccc(C(=O)Nc2ccc(O)c3c(=O)cc(-c4ccccc4Cl)oc23)cc1 18.3%
O=C(CSc1ccccc1C(=O)N1CCCCC1)NCC1CCCCC1 15.6%
CN(C)c1ccc(/C=C/c2ccc3ccccc3[n+]2C)cc1 5.6%
CC(NC(=O)Cn1nc(C(=O)O)c2ccccc2c1=O)C12CC3CC(CC(C3)C1)C2 (stereo not given) -2.7%
O=C(Nc1ccccc1)c1ccccc1Oc1ccc(C(F)(F)F)cc1[N+](=O)[O-] 5.3%
Oc1ccccc1/C=N/n1cnnc1 -8.4%
CCNC(=S)N(Cc1c(C)noc1C)c1ccccc1 -9.5%
COc1ccc(CN2CCN(CC(O)Cn3c4ccccc4c4ccccc43)CC2)cc1 (stereo not given) 50.2%
COc1ccc(-c2csc(Nc3ccc(S(=O)(=O)Nc4cc(C)on4)cc3)n2)cc1 5.4%
O=C(N1CCCCC1)C1(c2ccccc2)CCCCC1 4.3%
COc1ccc(NC(=S)N(CCCN2CCOCC2)Cc2ccccn2)cc1 -18.2%
CC1CC(C)CN(C(=O)C(C)N(C)CC(=O)Nc2ccc(Cl)cc2)C1 (stereo not given) 12.3%
O=C(c1cccc(S(=O)(=O)N2CCN(c3ccccc3)CC2)c1)N1CC=C(c2ccccc2)CC1 4.3%
O=C(NCCc1ccccc1)C1COc2ccccc2O1 (stereo not given) 5.5%
CN1/C(=C\C(=O)CSc2cccc[n+]2[O-])C(C)(C)c2ccccc21 0.8%
COc1ccc(NC(=O)CN(C)C(=O)C(C)Sc2ccccc2)cc1 (stereo not given) 8.3%
O=C(NC(=S)Nc1ccccc1N1CCOCC1)c1ccc([N+](=O)[O-])cc1 5%
COc1ccc(C(=O)N2N=C(c3cccs3)CC2c2ccccc2O)cc1 (stereo not given) 54.1%
COc1ccc(-c2n[nH]c(C)c2-c2ccc(Cl)cc2)c(O)c1 12.3%
CC(C(=O)Nc1ccccc1)C(=O)Nc1ccccc1 -4.5%
CC1=NOC(=O)/C1=C\c1ccc(-c2ccc(Cl)cc2Cl)o1 21%
Cn1nnc2c(N3CCCCC3)nccc21 14.8%
O=C1C(=O)c2ccc(-c3ccccc3)cc2-c2ccccc21 -5.5%
COc1cc(/C=N/NC(=O)c2cccc3ccccc23)cc(OC)c1O 16.9%
CCCNC(=O)C(Sc1ccccc1)c1ccccc1 (stereo not given) 8.1%
O=C(CN(c1ccc(Cl)cc1)S(=O)(=O)c1ccc(Cl)c([N+](=O)[O-])c1)NCCc1ccccc1 5.1%
COc1ccccc1-n1c(SCC(=O)Nc2cccc(C)c2)nc2c(c1=O)SCC2 0.7%
COc1ccc(NC(=O)C(Cl)=C(Cl)Cl)cn1 6.1%
Cc1ccc(OCc2ccc(C#N)cc2)c(C(=O)c2cc(C#N)c(=O)n(C3CC3)c2)c1 -4.5%
O=C(COC(=O)c1cc(=O)[nH]c(=O)[nH]1)Nc1cccc(S(=O)(=O)N2CCCCC2)c1 -7.4%
COc1ccc2c(c1)C(NC(C)=O)C(=O)N2CCc1ccccc1 (stereo not given) 6.6%
CCOc1ccc(C2(C)CC(=O)N(C)C2=O)cc1 (stereo not given) 5.8%
Cc1cc(C)cc(Oc2cc(NC(=O)c3cn(C)nc3C)cc([N+](=O)[O-])c2)c1 -5.3%
COCCNC(=O)c1ccccc1NC(=O)CN(c1ccc2c(c1)OCO2)S(C)(=O)=O 6.3%
Cc1ccc(OCc2cn3cccnc3n2)cc1 12.3%
COc1ccc(C(CCN)c2ccc3c(c2)OCO3)cc1 (stereo not given) 12.6%
CC(C)C(=O)Nc1ccc2c(c1)nc(CCN1CCCCC1)n2C -5.6%
O=C(N1CCN(c2ccc(F)cc2)CC1)C12CC3CC(CC(C3)C1)C2 1.6%
NC(=O)c1cc(-c2ccccc2)nc(N2CCCCCC2)n1 -8.5%
O=C(NNC(=S)NCc1ccccc1)c1ccc(Br)o1 13.5%
Cc1nc(N2CCN(C(=O)c3cccs3)CC2)c2c3c(sc2n1)CCCC3 36.3%
N#C/C(=C/c1ccc(N2CCOCC2)o1)C(=O)Nc1ccccc1 0.6%
Cn1c(=O)c2ccccc2n2c(CCl)nnc12 5.8%
c1ccc(-c2nc(N3CCN(c4ccccc4)CC3)nc(-n3ccnc3)n2)cc1 24.6%
O=[N+]([O-])c1ccc(C2CNC(c3ccccc3)O2)cc1 (stereo not given) 7.3%
COc1ccc(C2c3ccc(O)cc3Oc3ncn(CCN4CCOCC4)c(=N)c32)cc1 (stereo not given) 18.9%
COc1ccc(-c2nn(-c3ccccc3)cc2/C=C2/SC(=S)N(Cc3ccco3)C2=O)c(C)c1 13.6%
O=C(NCC(=O)N(c1ccccc1)C(C(=O)NCC1CCCO1)c1ccccc1)c1ccco1 (stereo not given) -16.3%
CC(C)CNC(=S)N1CCC(c2nc(-c3ccc(F)cc3)no2)CC1 6.8%
CCCn1cc(CN2CCC(n3nccc3NC(=O)c3ccc4c(c3)OCO4)CC2)c(C)n1 6%
CN(C)c1cc(Nc2cccc(O)c2)c([N+](=O)[O-])c2nonc12 -9.3%
CCOc1ccc(NCc2cc3c(C(C)(C)C)nn(-c4ccccc4)c3[nH]c2=O)cc1 19.3%
COc1ccc(C2c3c(-c4ccccc4O)n[nH]c3C(=O)N2CCc2ccc(OC)c(OC)c2)cc1 (stereo not given) 9.9%
O=C(CNC1CCCCC1)N1CCc2ccccc2C1 -1.3%
CCN(CC)S(=O)(=O)c1cc(C(=O)Nc2cc(C)[nH]n2)ccc1Cl 17.6%
c1ccc(OCCOc2ccccc2-c2nnco2)cc1 -6.8%
CCc1nnc(NS(=O)(=O)c2ccc(NC(=O)/C=C/C(=O)O)cc2)s1 6.6%
Cc1ccc(NC(=S)N(CCCN2CCOCC2)Cc2ccccn2)cc1 9.5%
O=C(Nc1ccccc1)C(Cl)C(=O)c1ccccc1 (stereo not given) 6.1%
CN(C1CCCCC1)S(=O)(=O)c1ccc(NC(=O)C2CCCCC2)cc1 0.9%
CC1=CC(C)(C)N2C(=O)C3(NCCc4c3[nH]c3ccccc43)c3cc(C)cc1c32 (stereo not given) 6.1%
CC(/C=C/c1ccccc1)=N/NC(=O)C(O)c1ccccc1 (stereo not given) 0.5%
